Most compounds without a hit are left out; they make up all but 1.7% or so of the library.
EBV gp42 block: Epstein-Barr virus gp42 inhibitors, primary screen, biochemical, uHTS, fluorescence polarization; Glycoprotein 42 (Epstein-Barr virus (strain AG876)), Q1HVG2; Fluorescence polarization binding assay, mP read-out; inhibition, % (tested at 21.74 µM); 220,000 compounds, 0.42% hits; in the data active = inhibition above about 50%
PABP polyA inh: PABP poly(A) RNA binding inhibitors, primary screen, biochemical, fluorescence polarization, uHTS | AID 2014, 2009 | 290,000 compounds, 1% hits | Polyadenylate-binding protein 1 (Homo sapiens), P11940 | calls only at 35 µM;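 note: calls also rest on retests at 20 µM and on dose response follow-up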
Target sequence (P11940 whole entry, looked up): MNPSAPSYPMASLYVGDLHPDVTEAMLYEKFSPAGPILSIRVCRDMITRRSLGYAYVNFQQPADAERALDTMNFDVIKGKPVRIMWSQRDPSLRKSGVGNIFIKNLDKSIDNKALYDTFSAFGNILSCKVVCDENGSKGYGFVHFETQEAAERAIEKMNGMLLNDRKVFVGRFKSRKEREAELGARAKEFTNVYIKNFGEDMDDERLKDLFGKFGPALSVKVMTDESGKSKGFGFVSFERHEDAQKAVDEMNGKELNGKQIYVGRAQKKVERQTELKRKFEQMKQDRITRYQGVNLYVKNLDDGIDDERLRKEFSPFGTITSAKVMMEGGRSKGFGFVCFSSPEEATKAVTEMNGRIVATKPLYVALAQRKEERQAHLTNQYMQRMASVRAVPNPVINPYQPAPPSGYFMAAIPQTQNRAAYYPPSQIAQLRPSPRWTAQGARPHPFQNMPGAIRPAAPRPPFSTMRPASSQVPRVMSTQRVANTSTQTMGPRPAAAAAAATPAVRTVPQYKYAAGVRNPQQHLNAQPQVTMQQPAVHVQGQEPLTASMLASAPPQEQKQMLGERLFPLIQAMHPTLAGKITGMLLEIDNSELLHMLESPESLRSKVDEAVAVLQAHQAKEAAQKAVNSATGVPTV
eIF4E 4G PPI: eIF4E–eIF4G protein interaction inhibitors, primary screen, biochemical, uHTS, TR-FRET, eIF4GI fragment; inhibition, % at 21.7 µM; 220,000 compounds, 0.37% hits; TR-FRET eIF4E-eIF4GI(517-606) binding, 2 h;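 active = inhibition above about 30%, limit read from the data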
PABP1 MLLE inh: inhibitors of PABP1 MLLE–PAM2 peptide binding, primary screen, biochemical, fluorescence polarization, FITC-PAM2, GST-MLLE; Polyadenylate-binding protein 1 (Homo sapiens), P11940; inhibition, % at 20 µM; 360,000 compounds, 0.36% hits; AID 588489, 2011; in the data active = inhibition above about 35%, passing the limit was not always enough
eIF4H FP inh: human eIF4H binding inhibitors, primary screen, translation initiation inhibitor project, biochemical, uHTS, fluorescence polarization; Eukaryotic translation initiation factor 4H (Homo sapiens), Q15056; eIF4H fluorescence polarization binding assay; inhibition, % at 35 µM; 290,000 compounds, 0.94% hits;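 note: calls also rest on retests at 20 µM and on dose response follow-up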
Large screens that a line does not name were inactive; [ ] = remark or other dose. Unless noted, the rule behind the calls is not given here.

O=C(c1cc(COc2ccccc2)on1)N1CCCC(CN2CCOCC2)C1 (configuration not stated)	none (no result: EBV gp42 block, eIF4E 4G PPI)
CN(C)C1=C(Cl)C(=O)N(c2ccc(Cl)c(Cl)c2)C1=O	PABP polyA inh active
O=C(CSc1nnc(SCc2ccccc2)s1)N/N=C/C=C/c1ccco1	EBV gp42 block 68.2, eIF4H FP inh 93.9
COc1cc(C(=S)N2CCOCC2)cc(OC)c1OS(=O)(=O)c1ccc(NC(C)=O)cc1	none
C#CCn1cc(C=C2C(=O)c3ccccc3C2=O)c2ccccc21	EBV gp42 block 95, eIF4H FP inh inconclusive
O=S(=O)(c1cccs1)N1CN(Cc2ccco2)c2nc3ccccc3nc21	PABP polyA inh inconclusive, eIF4H FP inh inconclusive
N#C/C(=C/c1ccc(N2CCCCC2)o1)c1cccc(F)c1	PABP polyA inh active, eIF4H FP inh 87
NC(COCc1ccccc1)c1csc(NC(=O)Nc2cccc(C(F)(F)F)c2)n1 (configuration not stated)	none (no result: EBV gp42 block, PABP polyA inh, eIF4E 4G PPI, eIF4H FP inh)
Cc1cccc(NC(=O)CN2C(=O)N/C(=C\c3ccc(-c4cccc(C(=O)O)c4)o3)C2=O)c1	PABP polyA inh active, eIF4H FP inh 79
Cc1[nH]n(C(N)=S)c(=O)c1N=Nc1ccc(S(=O)(=O)N2CCCCCC2)cc1	PABP1 MLLE inh 39.9
Cc1cccc(/C=C/c2nc3ccccc3c(=O)n2Cc2ccccc2)c1	PABP polyA inh active, eIF4H FP inh 76
C=CCn1c(NC(=O)c2ccc(Br)o2)c(S(=O)(=O)c2ccccc2)c2nc3ccccc3nc21	PABP polyA inh active, eIF4H FP inh inconclusive
COCc1cc(=O)[nH]c(SCCS(=O)(=O)c2ccc(Cl)cc2Cl)n1	PABP1 MLLE inh 38.2
O=C(CSc1ncnc2ccccc12)NCc1ccco1	PABP1 MLLE inh 44
CCN1CCN(CCCNC(=O)c2ccc(CS(=O)c3ccc(Br)cc3)o2)CC1 (configuration not stated)	none (no result: EBV gp42 block, eIF4E 4G PPI)
Cc1ccc(NC(=O)CN2C(=O)N/C(=C/c3cc(C)n(-c4cccc(C(=O)O)c4)c3C)C2=O)cc1	PABP polyA inh active, eIF4E 4G PPI 35, eIF4H FP inh 86
O=C(COc1ccc(Br)cc1)N1CCN(c2ncccn2)CC1	none (no result: EBV gp42 block, PABP polyA inh, eIF4E 4G PPI, eIF4H FP inh)
COc1ccc(NC(=O)C(c2ccc(C)cc2)N(C)C(=O)Cc2cccs2)cc1 (configuration not stated)	PABP polyA inh active, eIF4H FP inh 63
COc1ccc(-n2c(C(C)n3nc(C)c([N+](=O)[O-])c3C)n[nH]c2=S)cc1 (configuration not stated)	none
O=C(NC(=S)NNC(=O)c1ccccc1O)c1ccc([N+](=O)[O-])cc1	PABP1 MLLE inh 41 (no result: EBV gp42 block, eIF4E 4G PPI)
Cc1ccc(N(CC(N)=O)C2SC(=O)N(Cc3ccccc3)C2=O)cc1 (configuration not stated)	PABP1 MLLE inh 41.6
Cc1cccc(S(=O)(=O)N2CN(Cc3ccco3)c3nc4ccccc4nc32)c1	PABP polyA inh active, eIF4H FP inh 54
Cc1nn(-c2ccccc2)c(N2CCCC2)c1/C=N/O	none
CCCCN(Cc1ccc(C(=O)N[C@H](C(=O)O)C(C)C)cc1)C(=O)C(c1ccccc1)c1ccccc1	none (no result: EBV gp42 block, PABP polyA inh, eIF4E 4G PPI, eIF4H FP inh)
O=C(O)CSc1ncnc2sc3c(c12)CCC3	PABP polyA inh active, eIF4H FP inh 60 (no result: EBV gp42 block, eIF4E 4G PPI)
O=C(/C=C/c1ccco1)c1ccc(O)cc1	none (no result: PABP1 MLLE inh)
CCSc1nc(=S)n(-c2ccccc2)c(C)c1C(C)=O	PABP1 MLLE inh 43
CCn1c(C)c(C(C)=O)c(N2CCN(C(c3ccccc3)c3ccccc3)CC2)nc1=S	none
COc1ccc(NC(=O)CN2C(=O)/C(=C3\SC(=S)N(C4CCS(=O)(=O)C4)C3=O)c3ccccc32)cc1 (configuration not stated)	EBV gp42 block 61.4
c1ccc(COC2CCCN(Cc3nc(-c4cccs4)no3)C2)nc1 (configuration not stated)	PABP1 MLLE inh 40
O=C(CN1C(=O)c2ccccc2S1(=O)=O)Nc1ncccn1	none (no result: EBV gp42 block, PABP polyA inh, eIF4E 4G PPI, eIF4H FP inh)
Cc1ccc(-c2c3c(nc4sc(C(N)=O)c(N)c24)CCCC3)o1	none
O=C(O)CCCCC1CCSS1 (configuration not stated)	EBV gp42 block 102, eIF4E 4G PPI 72
COc1cc(-c2noc(C)c2/C=C/c2cccc([N+](=O)[O-])c2)cc(OC)c1OC	none (no result: EBV gp42 block, eIF4E 4G PPI)
CN(C)c1ccc(/C=C2\CCC/C(=C\c3ccccc3)C2=O)cc1	EBV gp42 block 119, eIF4H FP inh inconclusive
COc1ccccc1NS(=O)(=O)c1ccc(N/N=C/C=C/c2ccccc2[N+](=O)[O-])c([N+](=O)[O-])c1	none
CCCCCC(=O)NNC(=S)NC(=O)c1ccc([N+](=O)[O-])cc1	PABP1 MLLE inh 39
Cc1nn(-c2ccccc2)c(Cl)c1C(=O)OCC(=O)N(C)c1c(N)n(Cc2ccccc2)c(=O)[nH]c1=O	none (no result: EBV gp42 block, PABP polyA inh, eIF4E 4G PPI, eIF4H FP inh)
O=C(CSc1cn[nH]n1)Nc1ccc(O)c(C(=O)O)c1	PABP1 MLLE inh 38 (no result: EBV gp42 block, eIF4E 4G PPI)
O=[N+]([O-])c1ccc(N=Cc2sc3ccccc3c2O)cc1	none
CC(=O)Nc1nnc(SCC(=O)NCCOc2ccccc2)s1	PABP polyA inh active, eIF4H FP inh active
Cc1cc(Br)cn2c(Cc3ccsc3)c(-c3ccc(Cl)cc3)nc12	none (no result: EBV gp42 block, PABP polyA inh, eIF4E 4G PPI, eIF4H FP inh)
C#CCSc1nc2sc3c(c2c(=O)n1C)CCC3	PABP polyA inh active, eIF4H FP inh 63 (no result: EBV gp42 block, eIF4E 4G PPI)
O=C(Cn1cnc2c(nnn2-c2ccccc2)c1=O)N1CCOCC1	PABP polyA inh active, eIF4H FP inh active
Cc1cccc(NCCNc2cccc(C)c2)c1	none
O=C(Cc1ccc2c(c1)CCCC2)Nc1ccccc1Br	PABP1 MLLE inh 38
O=C1/C(=C/C=C/c2ccco2)SC(=S)N1NS(=O)(=O)c1ccccc1	PABP polyA inh active, eIF4E 4G PPI 33.9, eIF4H FP inh 88.6
O=C(COc1c(F)c(F)c(C(F)(F)F)c(F)c1F)Nc1ccc(N2CCOCC2)c(Cl)c1	none
N#Cc1c2n(c(=S)n(-c3ccccc3)c1=O)CCCCC2	none
O=C(c1nc2ccccn2c1CN1CCCC(O)C1)N1CCN(C2CCCCC2)CC1 (configuration not stated)	PABP1 MLLE inh 42 (no result: EBV gp42 block, eIF4E 4G PPI)
Cc1cc(C)c2c(CC(=O)NC(C)C)coc2c1	none
C[C@]12C[C@H](O)[C@H]3[C@@H](CCC4=CC(=O)CC[C@@]43C)[C@@H]1CC[C@@H]2C(=O)CO	eIF4H FP inh 5.2
CC(=O)c1c(C)[nH]c(C(=O)NNC(=O)c2ccc(Br)cc2)c1C	none (no result: EBV gp42 block, PABP polyA inh, eIF4E 4G PPI, eIF4H FP inh)
O=C(Nc1cccc([N+](=O)[O-])c1)c1cccc(C(=O)Nc2cccc([N+](=O)[O-])c2)c1	eIF4E 4G PPI 35

Compound activity deposited in PubChem BioAssay by several laboratories.
